The panel holds about 83,000 compounds, 20% with a hit somewhere; the sample as a whole holds those more often.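 In brief: 96-well plates, 48 h treatment, single concentration, percent growth endpoint.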 Calls of active or inactive are those of the source. The calls were made as follows: active = growth percent below 10; inactive = the rest.
Tests used:
Experiment in all cases: NCI-60 one-dose screen, 48 h (100 = growth as untreated, 0 = no growth, -100 = all killed)
DU-145 prostate = conditions: 10 µM unless noted
K-562 leukemia = conditions: 10 µM unless noted
MALME-3M melanoma = conditions: 10 µM unless noted
MDA-MB-231 breast = conditions: 10 µM unless noted
RXF 393 renal = conditions: 10 µM unless noted
SF-268 CNS = conditions: 10 µM unless noted
SF-295 CNS = conditions: 10 µM unless noted
SF-539 CNS = conditions: 10 µM unless noted
UACC-257 melanoma = conditions: 10 µM
M14 melanoma = conditions: 10 µM unless noted
HCT-15 colon = conditions: 10 µM unless noted
HT29 colon = conditions: 10 µM unless noted
SNB-75 CNS = conditions: 10 µM unless noted
SNB-19 CNS = conditions: 10 µM unless noted
U251 CNS = conditions: 10 µM unless noted
PC-3 prostate = conditions: 10 µM unless noted
SK-MEL-5 melanoma = conditions: 10 µM unless noted
UACC-62 melanoma = conditions: 10 µM unless noted
LOX IMVI melanoma = conditions: 10 µM unless noted
SK-MEL-28 melanoma = conditions: 10 µM unless noted

Measured: growth

CC(=O)C1=NN(c2ccc(Cl)cc2)C(=O)CN1C
inactive: DU-145 prostate 107% | K-562 leukemia 114% | MALME-3M melanoma 107% | MDA-MB-231 breast 105% | RXF 393 renal 121% | SF-268 CNS 108% | SF-295 CNS 95.5% | SF-539 CNS 97.8% | UACC-257 melanoma 101% | M14 melanoma 101% | HCT-15 colon 100% | HT29 colon 102% | SNB-75 CNS 106% | SNB-19 CNS 103% | U251 CNS 97.6% | PC-3 prostate 98.1% | SK-MEL-5 melanoma 102% | UACC-62 melanoma 97.7% | LOX IMVI melanoma 98.3% | SK-MEL-28 melanoma 102%

C#CCOc1ccc(/C=N/Nc2nc(-c3cc4cc(Br)cc(Br)c4oc3=O)cs2)cc1
inactive: DU-145 prostate 96.1% | K-562 leukemia 90.7% | MALME-3M melanoma 109% | MDA-MB-231 breast 96% | RXF 393 renal 114% | SF-268 CNS 84.8% | SF-295 CNS 91.4% | SF-539 CNS 84.4% | UACC-257 melanoma 106% | M14 melanoma 98.2% | HCT-15 colon 95.2% | HT29 colon 104% | SNB-75 CNS 90.3% | SNB-19 CNS 104% | U251 CNS 96.2% | PC-3 prostate 88.1% | SK-MEL-5 melanoma 98.5% | UACC-62 melanoma 88.1% | LOX IMVI melanoma 102% | SK-MEL-28 melanoma 106%

CC(C)(C)n1nnnc1C(Nc1nccs1)c1cc2cccc3ccc4cccc1c4c32 (stereo not given)
inactive: DU-145 prostate 107% | K-562 leukemia 102% | MALME-3M melanoma 97% | MDA-MB-231 breast 99.3% | RXF 393 renal 92.1% | SF-268 CNS 100% | SF-295 CNS 93.1% | SF-539 CNS 92.9% | UACC-257 melanoma 100% | M14 melanoma 106% | HCT-15 colon 93.2% | HT29 colon 104% | SNB-75 CNS 95.7% | SNB-19 CNS 88.8% | U251 CNS 89.3% | PC-3 prostate 90.1% | SK-MEL-5 melanoma 94% | UACC-62 melanoma 48.8% | LOX IMVI melanoma 96.3% | SK-MEL-28 melanoma 101%

C/C(=C(/C)C1CC1CCN(C(=O)c1ccc([N+](=O)[O-])cc1)S(=O)(=O)c1ccc(C)cc1)C1CCCCC1 (stereo not given)
inactive: DU-145 prostate 96.6% | K-562 leukemia 74.7% | MALME-3M melanoma 98.3% | MDA-MB-231 breast 97.3% | RXF 393 renal 105% | SF-268 CNS 96.5% | SF-295 CNS 104% | SF-539 CNS 100% | UACC-257 melanoma 96.9% | M14 melanoma 97.7% | HCT-15 colon 98.1% | HT29 colon 99.2% | SNB-75 CNS 106% | SNB-19 CNS 92.5% | U251 CNS 94.7% | PC-3 prostate 85.4% | SK-MEL-5 melanoma 99.4% | UACC-62 melanoma 79.7% | LOX IMVI melanoma 93.9% | SK-MEL-28 melanoma 101%

C#C[C@]1(O)CC[C@H]2[C@@H]3CC=C4c5sc(-c6ccc(OC)cc6)nc5CC[C@]4(C)[C@H]3CC[C@@]21C
inactive: DU-145 prostate 76.9% | K-562 leukemia 14.5% | MALME-3M melanoma 51% | MDA-MB-231 breast 72.3% | SF-268 CNS 58.9% | SF-539 CNS 18.1% | UACC-257 melanoma 30.3% | M14 melanoma 36.4% | HCT-15 colon 46.9% | HT29 colon 46.6% | SNB-75 CNS 22.9% | SNB-19 CNS 63.6% | U251 CNS 42.7% | PC-3 prostate 28.2% | SK-MEL-5 melanoma 85.1% | UACC-62 melanoma 33.2% | LOX IMVI melanoma 45%
active: RXF 393 renal -46.3% | SF-295 CNS -36.6% | SK-MEL-28 melanoma 4.22%

O=C(Nc1cccc(-c2nc(-c3ccc(NC(=O)c4cccs4)cc3Cl)no2)c1)Nc1ccc(NC(=O)C2CC2)c(C(F)(F)F)c1
active: DU-145 prostate -13.4% | K-562 leukemia -11.1% | MALME-3M melanoma -80.6% | MDA-MB-231 breast -58.2% | RXF 393 renal -83.7% | SF-268 CNS -33.8% | SF-295 CNS -63.1% | SF-539 CNS -85.4% | UACC-257 melanoma -32.2% | M14 melanoma -41.1% | HCT-15 colon 0.554% | HT29 colon -11.2% | SNB-75 CNS -66.4% | SNB-19 CNS -17.7% | U251 CNS -49.7% | PC-3 prostate -56.3% | SK-MEL-5 melanoma -90.7% | UACC-62 melanoma -73.8% | LOX IMVI melanoma -87.1% | SK-MEL-28 melanoma -83.3%

CC(C)=CCc1c2c(c(O)c3c1O[C@]14C(=C[C@@H]5C[C@H]1C(C)(C)O[C@@]4(C/C=C(/C)C(=O)O)C5=O)C3=O)CC(O)C(C)(C)O2 (stereo not given in full)
inactive: SNB-19 CNS 22.6%
active: DU-145 prostate -78.2% | K-562 leukemia 5.83% | MALME-3M melanoma -38.5% | MDA-MB-231 breast 0.342% | RXF 393 renal -77.4% | SF-268 CNS -40.7% | SF-295 CNS -48.5% | SF-539 CNS -37.2% | UACC-257 melanoma -32.5% | M14 melanoma -24.8% | HCT-15 colon -41.6% | HT29 colon -8.66% | SNB-75 CNS -25.7% | U251 CNS -72.4% | PC-3 prostate 7.46% | SK-MEL-5 melanoma -96.6% | UACC-62 melanoma -26.1% | LOX IMVI melanoma -95.4% | SK-MEL-28 melanoma -13.7%

COC[C@]12CC[C@@H](C)[C@H](C)[C@H]1C1=CC[C@@H]3[C@@]4(C)CCCNC(C)(C)[C@@H]4CC[C@@]3(C)[C@]1(C)CC2
active: K-562 leukemia 0.992% | MALME-3M melanoma -36.7% | SF-295 CNS -74.2% | M14 melanoma -48.3% | HCT-15 colon 8.12% | HT29 colon 0.874% | U251 CNS -34.8% | LOX IMVI melanoma -87.8% | SK-MEL-28 melanoma -59.6%
inactive: DU-145 prostate 12.8% | MDA-MB-231 breast 51.2% | RXF 393 renal 56.2% | SF-268 CNS 70.2% | SF-539 CNS 26.3% | UACC-257 melanoma 20.3% | SNB-75 CNS 105% | SNB-19 CNS 47.8% | PC-3 prostate 18.4% | SK-MEL-5 melanoma 35.6% | UACC-62 melanoma 17.2%

C#C[C@]1(O)CC[C@H]2[C@@H]3CC=C4c5sc(Nc6cc(OC)ccc6OC)nc5CC[C@]4(C)[C@H]3CC[C@@]21C
inactive: DU-145 prostate 43.8% | MALME-3M melanoma 14.4% | MDA-MB-231 breast 35.9% | SF-268 CNS 30.8% | HCT-15 colon 10.3% | HT29 colon 21.1% | SNB-19 CNS 38.3% | U251 CNS 26.1% | PC-3 prostate 18.9%
active: K-562 leukemia 6.54% | RXF 393 renal -57.4% | SF-295 CNS -67% | SF-539 CNS -19.4% | UACC-257 melanoma 0.933% | M14 melanoma -1.11% | SNB-75 CNS 2.31% | SK-MEL-5 melanoma 6.5% | UACC-62 melanoma -14% | LOX IMVI melanoma 5.19% | SK-MEL-28 melanoma -46.6%

CC(=O)c1sc(Nc2cccc(Nc3nc(C)c(C)s3)c2)nc1C
inactive: DU-145 prostate 45.4% | K-562 leukemia 40.9% | MALME-3M melanoma 69.8% | MDA-MB-231 breast 80.7% | RXF 393 renal 47% | SF-268 CNS 71.1% | SF-295 CNS 86.5% | SF-539 CNS 72.2% | UACC-257 melanoma 88.7% | M14 melanoma 51.3% | HCT-15 colon 44.9% | HT29 colon 70% | SNB-75 CNS 62.9% | SNB-19 CNS 90.9% | U251 CNS 65.7% | PC-3 prostate 51.3% | SK-MEL-5 melanoma 55.8% | UACC-62 melanoma 48.8% | LOX IMVI melanoma 48.1% | SK-MEL-28 melanoma 71.5%

CNC(=O)c1cc(Oc2ccc3nc(NC(=O)c4ccc(CN5CCCN(C)CC5)c(C(F)(F)F)c4)sc3c2)ccn1
inactive: DU-145 prostate 40.2% | SF-268 CNS 58% | SNB-75 CNS 47.5% | PC-3 prostate 22.2%
active: K-562 leukemia -39.9% | MALME-3M melanoma -69.7% | MDA-MB-231 breast -21.9% | RXF 393 renal -46.4% | SF-295 CNS -34.8% | SF-539 CNS -82.5% | UACC-257 melanoma -88.4% | M14 melanoma -88% | HCT-15 colon -21.4% | HT29 colon -75.5% | SNB-19 CNS 7.5% | U251 CNS 1.82% | SK-MEL-5 melanoma -59.9% | UACC-62 melanoma -7.16% | LOX IMVI melanoma -81.9% | SK-MEL-28 melanoma -74%

NS(=O)(=O)c1ccc(Nc2nc(N/N=C/c3ccc([N+](=O)[O-])cc3)nc(Nc3ccccc3)n2)cc1
inactive: DU-145 prostate 43.6% | K-562 leukemia 20.3% | MALME-3M melanoma 36.9% | MDA-MB-231 breast 45.8% | SF-268 CNS 26.9% | SF-295 CNS 57.1% | UACC-257 melanoma 82.5% | M14 melanoma 13.3% | HCT-15 colon 86.5% | HT29 colon 24.6% | SNB-75 CNS 45.4% | SNB-19 CNS 20.4% | U251 CNS 18.2% | PC-3 prostate 50.2% | SK-MEL-5 melanoma 32.3% | UACC-62 melanoma 45.1% | SK-MEL-28 melanoma 35.2%
active: RXF 393 renal -5.96% | SF-539 CNS -36.3% | LOX IMVI melanoma -20.6%

CCOc1c(C#N)c(Nc2ccc(S(N)(=O)=O)cc2)c(C#N)c2nnc(C)n12
inactive: DU-145 prostate 109% | K-562 leukemia 110% | MALME-3M melanoma 99.1% | MDA-MB-231 breast 90.6% | RXF 393 renal 132% | SF-268 CNS 99% | SF-295 CNS 105% | SF-539 CNS 97.2% | UACC-257 melanoma 104% | M14 melanoma 100% | HCT-15 colon 105% | HT29 colon 107% | SNB-75 CNS 91% | SNB-19 CNS 101% | U251 CNS 108% | PC-3 prostate 85.4% | SK-MEL-5 melanoma 97.8% | UACC-62 melanoma 91.8% | LOX IMVI melanoma 95.6% | SK-MEL-28 melanoma 110%

CN1CCN(c2nc(-c3csc(-c4ccncc4)n3)cc3ccccc23)CC1
active: RXF 393 renal -26.5% | UACC-257 melanoma -1.71% | M14 melanoma -18.5%
inactive: DU-145 prostate 65.3% | K-562 leukemia 11% | MALME-3M melanoma 30.7% | MDA-MB-231 breast 63% | SF-268 CNS 72.8% | SF-295 CNS 45.8% | SF-539 CNS 52.6% | HCT-15 colon 17% | HT29 colon 26.5% | SNB-75 CNS 62.5% | SNB-19 CNS 77.6% | U251 CNS 49.1% | PC-3 prostate 59.8% | SK-MEL-5 melanoma 70.4% | UACC-62 melanoma 26.6% | LOX IMVI melanoma 11.4% | SK-MEL-28 melanoma 28.8%

Cc1cc(=O)n2nc(-c3cn(C)c4ccc(Cl)cc34)sc2n1
inactive: DU-145 prostate 90.1% | K-562 leukemia 99.2% | MALME-3M melanoma 93% | MDA-MB-231 breast 82.3% | RXF 393 renal 59.5% | SF-268 CNS 87% | SF-295 CNS 105% | SF-539 CNS 83% | UACC-257 melanoma 97% | M14 melanoma 92% | HCT-15 colon 86.4% | HT29 colon 104% | SNB-75 CNS 97% | SNB-19 CNS 96.6% | U251 CNS 98.5% | PC-3 prostate 86.2% | SK-MEL-5 melanoma 88.8% | UACC-62 melanoma 86.8% | LOX IMVI melanoma 85.4% | SK-MEL-28 melanoma 100%
